From PubChem
Dicer inh = human Dicer pre-microRNA cleavage inhibition; AID 1347074; 6% of 47,000 active; cat-ELCCA pre-miR-21 Dicer processing, chemiluminescence; active compounds read high; z-score at 25 µM; in the data active = z-score above about 3, passing the limit was not always enough;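 also: plate controls were vehicle for no effect and no enzyme for full effect; higher signal means more uncleaved substrate so more Dicer inhibition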
An asterisk follows results filed as active. Only a selection was taken, and hits are over-represented in it overall.

SMILES	Dicer inh
Cc1ccc(Sc2nc3ccccc3c(C)c2C#N)cc1	-0.84
CCCCOc1ccc2c(=O)c(Oc3cc(C)ccc3C)coc2c1	0.9
Cc1cc(C)n2c(SCc3ccc(C(=O)c4ccccc4)cc3)nnc2n1	0.85
Cc1sc2c(c1C)C(=O)/C(=C\Nc1ccccc1Cl)S(=O)(=O)N2C	4.8*
O=C(Nc1ccc(Cl)cc1)c1c(C(F)(F)F)ccnc1Sc1ccccc1	-0.62
O=C1NC(=S)S/C1=C\c1ccc([N+](=O)[O-])s1	-0.38
O=C1C(c2cc(Cl)cc(Cl)c2)=C(O)c2ccccc21	-0.75
O=C(NCCN1CCOCC1)c1cc2nc3c(c(C(F)(F)F)n2n1)CCc1ccccc1-3	4.3*
CC(C)OC(=O)c1cc2ccccc2c(=O)s1	-0.39
Cc1cccc(Nc2nc3nonc3nc2Nc2ccc(F)cc2)c1C	2.4
O=c1cc(-c2ccccc2)nc2nc(C(F)(F)F)[nH]n12	-2.4
CN(/N=C/c1ccccc1Cl)c1ncc(C(F)(F)F)cc1Cl	-0.08
CCOC(=O)c1n[nH]n(-c2cc(C(F)(F)F)cc(C(F)(F)F)c2)c1=O	-1.3
O=C1Sc2ccc(S(=O)(=O)Nc3ccc(F)cc3)c3cccc1c23	3.5*
CSc1ccccc1NC1=NS(=O)(=O)c2ccccc21	-0.02
OC1CN(C(c2ccccc2)c2ccccc2)C1	-2.4
Cc1oc2ccc(OCC(=O)c3ccccc3)cc2c1C(=O)OC(C)C	-0.34
COc1nc(OC)nc(N2CCCc3cccc(C)c32)n1	-0.93
O=C(CC1(O)C(=O)N(CCc2ccccc2)c2ccc(Br)cc21)c1ccccn1 (stereo not drawn)	1.1
CC(C(=O)c1ccccc1)C1(O)C(=O)Nc2ccccc21 (stereo not drawn)	-2.7
Cc1c(O)c(=O)n(-c2ccccc2)n1C	0.57
O=c1cc(CSc2ccc(Cl)cc2)[nH]c2[nH]n(-c3ccccc3)c(=O)c12	5.4*
S=C(Nc1ccccc1)N1c2ccccc2Sc2ccccc21	0.44
CC1CC(=O)N(C)c2ccccc2S1(=O)=O (stereo not drawn)	4*
Cc1csc(NC(=O)C(F)(F)F)c1-c1nc2ccccc2s1	0.44
SMILES	Dicer inh
CCOC(=O)Cn1nnc(-c2ccc(C(F)(F)F)cn2)n1	0.16
COc1cc(NC(=O)OC(C)(C)C)cc(OC)c1OC	-0.53
CCOC(=O)c1c(N)oc2c(-c3ccc(CC)cc3)c3c(C(=O)OCC)c(N)oc3cc12	0.57
C=CCN1C(=O)C2(/C(=C(/O)c3ccc(OC)cc3)C(=O)C(=O)N2CCCOC)c2ccccc21 (stereo not drawn)	3.2*
COC(=O)CS(=O)(=O)c1ccc(C(F)(F)F)cn1	3.4*
CCOC(=O)c1c(NC(=O)C(C)C)sc2c1CCC2	-0.49
O=C(O)CCSc1ccc2ccccc2c1	-0.85
Cc1cc2ncc(-c3ccnc(SCC(=O)c4ccc(Cl)cc4)n3)c(C)n2n1	-0.37
CCCCCCCNC(=O)C(C)CCO (stereo not drawn)	-0.24
CCOC(=O)C1=C(CC)NC2=C(C(=O)CC(C)(C)C2)C1c1ccc2c(c1)OCO2 (stereo not drawn)	0.07
CC(C)CC(NC(=O)c1ccco1)C(=O)O (stereo not drawn)	5.2*
Cc1[nH]c(-c2ccccn2)nc(=S)c1Cl	-1.4
CC1=NN(C)C(=O)/C1=C/c1c(C)[nH]n(C)c1=O	-6.1
CCCCOC(=O)Oc1ccc2c(=O)c(Oc3ccc(C)cc3)coc2c1	3.5*
COC(=O)c1ccsc1NC(=O)c1cccs1	-0.03
Cc1csc(NC(=O)Nc2ccc(C(F)(F)F)cc2)c1Cl	0.31
CSC(SC)=C(C#N)C(=O)c1cccc(Cl)c1	-1.4
COc1ccc(Cl)c(OC)c1C(N)=O	-0.38
COc1cccc(-c2cc(C(=O)O)c3ccccc3n2)c1	-0.8
COc1ccc(NC(c2ccccn2)c2ccc3cccnc3c2O)cc1 (stereo not drawn)	3.1*
C=CCc1c(C)nc(SC)nc1Nc1ccc(C(=O)OCC)cc1	-0.05
O=C(Nc1ccc(OCc2ccccc2)cc1)OCCn1ncc2ccccc2c1=O	-2.5
CC(C)(C)NNC(=S)Nc1cccc(F)c1	-0.44
Cc1cc(C)c(S(=O)(=O)Nc2nc3ccccc3s2)c(C)c1	-3.9
O=C(Nc1ccccc1)ON=C1CC2CCCC(C1)N2Cc1ccccc1	0.6
O=C1CC(c2ccccc2)CC2=C1C(c1ccc(F)c(F)c1)Nc1ccccc1N2 (stereo not drawn)	4.6*
O=C(O)c1cccc2cccc(S(=O)c3cccc4cccc(C(=O)O)c34)c12	-1.5
COC(=O)c1sc(N2C(=O)c3oc4ccccc4c(=O)c3C2c2ccc(C)o2)nc1C (stereo not drawn)	0.5
